Source: PubChem BioAssay AID743099 (Vanderbilt Specialized Chemistry Center, 2013)
Calls of active or inactive are those of the source. How the calls were made is not given here.

target: Muscarinic acetylcholine receptor M2 (Homo sapiens) (UniProt P08172); test: off-target M2 muscarinic calcium response – cell-based, CHO-K1 hM2/Gqi5, Fluo-4 calcium flux, ACh EC20, counter-screen for M5 NAM project (AID 743099); conditions: series mostly up to 30 µM
Sequence (P08172 whole entry, looked up): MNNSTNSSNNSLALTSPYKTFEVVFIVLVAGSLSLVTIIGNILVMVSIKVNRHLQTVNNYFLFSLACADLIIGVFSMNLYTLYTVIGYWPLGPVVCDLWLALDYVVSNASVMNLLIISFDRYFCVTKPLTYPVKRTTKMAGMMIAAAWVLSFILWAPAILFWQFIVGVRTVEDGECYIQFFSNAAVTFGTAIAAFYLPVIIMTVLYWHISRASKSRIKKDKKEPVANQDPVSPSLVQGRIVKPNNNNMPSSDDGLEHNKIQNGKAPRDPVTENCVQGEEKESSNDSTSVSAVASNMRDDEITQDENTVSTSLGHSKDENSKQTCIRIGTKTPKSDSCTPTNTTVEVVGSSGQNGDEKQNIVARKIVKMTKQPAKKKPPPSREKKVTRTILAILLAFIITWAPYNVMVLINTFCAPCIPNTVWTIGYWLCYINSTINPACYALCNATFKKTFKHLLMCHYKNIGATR

SMILES	outcome
O=C(c1cc(F)cc(F)c1)N1CCN2C(=O)c3ccccc3C12c1ccc(Cl)cc1 (stereo not given)	inactive
O=C(c1ccc(F)c(F)c1)N1CCN2C(=O)c3ccccc3[C@@]12c1ccc(Cl)cc1	inactive
O=C(c1ccc(F)c(F)c1)N1CCN2C(=O)c3ccccc3C12c1ccccc1 (stereo not given)	inactive
O=C(c1ccc(F)c(F)c1)N1CCN2C(=O)c3ccccc3C12c1ccc(Cl)cc1 (stereo not given)	inactive
O=C(c1ccc(F)cc1)N1CCN2C(=O)c3ccccc3C12c1ccccc1 (stereo not given)	inactive
